From PubChem BioAssay (NCATS)
Records with an inconclusive call do not appear. Active and inactive are the calls of the source.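 Rule for the calls: active = dose-dependent loss of cell ATP signal giving a full or clear fitted curve, ranked by lower potency value; inconclusive = weak partial curve or response only at the top dose; inactive = no loss of viability signal.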

Assay: Cell Viability - Jurkat (AID 426);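 note: cells exposed to compound for 40 hours at 37 °C before ATP read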
Settings: qHTS
Text: NIH Chemical Genomics Center [NCGC]
NIH Molecular Libraries Screening Centers Network [MLSCN]
National Institutes of Environmental Health Sciences [NIEHS]
National Toxicology Program [NTP]
We have developed a 1536-well cell-based assay for quantitative high throughput screening (qHTS) against a number of cell lines to determine in vitro cytotoxicity of small molecules. This particular assay uses the Jurkat cell line (Clone E6-1) which is derived from the human T cell leukemia.
NCGC Assay Protocol Summary:
The CellTiter-Glo luminescent cell viability assay (Promega) is a homogeneous method to measure the number of viable cells in culture. The end point readout of this assay is based on quantitation of intracellular ATP, an indicator of metabolic activity, using the luciferase reaction. Luciferase catalyzes the oxidation of beetle Luciferin to oxyluciferin and light in the presence of ATP. The luminescent signal is proportional to amount of ATP present.
Using the CellTiter-Glo luminescent cell viability assay, the amount of cellular ATP was measured in the Jurkat cell line with complete culture medium following compound treatment for 40 hours. The assay was performed in opaque white Kalypsys 1536-well plates. In the screen, tamoxifen and doxorubicin were used as positive controls. Library compounds were measured for their ability to cause acute toxicity in the cell line, as reflected by a decrease in intracellular ATP levels, in a concentration-dependent manner. […] AC50 values were determined from concentration-response data modeled with the standard Hill equation.
qHTS protocol for CellTiter Glo Jurkat cellular assay
[Step] [Parameter] [Value] [Description]
1. Reagent; 5 uL; 5000 Jurkat cells/well
3. Controls; 23 nL; Tamoxifen 0.34 uM to 100 uM & Doxorubicin 0.02 nM to 100 uM
4. Time; 40 hr; 37 °C incubation
5. Reagent; 5 uL; CellTiter Glo reagent
6. Time; 20 min; Room Temperature
7. Detection; Luminescence; Viewlux plate reader
Keywords: cell viability, cytotoxicity, Jurkat cell line, luminescence, NTPHTS, NTPHTS_NCGC, NIEHS, EPA, DSSTox, MLSMR, MLSCN, NIH Roadmap, qHTS, NCGC
Potency is the fitted concentration of half-maximal effect.

| Structure (SMILES) | Potency |
| --- | --- |
| CCOCCOCC | > 92 µM (inactive) |
| Nc1cc([N+](=O)[O-])ccc1C(=O)O | > 92 µM (inactive) |
| CC(C)=CCl | > 92 µM (inactive) |
| Nc1cccc(C(F)(F)F)c1 | > 92 µM (inactive) |
| CC(=O)OC(C)C | > 92 µM (inactive) |
| CCCCCO | > 92 µM (inactive) |
| ON=C1CCCCC1 | > 92 µM (inactive) |
| CCCCCCCCCCCCC1CO1 (stereo not given) | > 92 µM (inactive) |
| CC(=O)c1nccs1 | > 92 µM (inactive) |
| ICCc1ccccc1 | > 92 µM (inactive) |
| CC(C)=CCC/C(C)=C/C=O | > 92 µM (inactive) |
| O=C(O)CN(CC(=O)O)CC(=O)O | > 92 µM (inactive) |
| O=C(O)CCSSCCC(=O)O | > 92 µM (inactive) |
| O=C(O)c1cc(Cl)cc(Cl)c1 | > 92 µM (inactive) |
| Cc1cc(C)cc(N)c1 | > 92 µM (inactive) |
| O=C(O)c1ccc(C(=O)O)cc1 | > 92 µM (inactive) |
| Cc1ccc2nc(-c3ccc(N)cc3)sc2c1S(=O)(=O)O | > 92 µM (inactive) |
| CCCCCCCCC | > 92 µM (inactive) |
| Clc1ccc(Cl)c(Cl)c1Cl | > 92 µM (inactive) |
| CCCCC(CC)CNCC(CC)CCCC (stereo not given) | > 92 µM (inactive) |

| Structure (SMILES) | Potency |
| --- | --- |
| Cc1cccc(C)c1 | > 92 µM (inactive) |
| Cc1cccc(Br)c1 | > 92 µM (inactive) |
| Cc1nc2ccc(Cl)cc2[nH]1 | > 92 µM (inactive) |
| C=C(C)C(=O)OCC(C)O (stereo not given) | > 92 µM (inactive) |
| Nc1cc(Cl)c(N)c(Cl)c1 | > 92 µM (inactive) |
| O=C(O)c1c(Cl)cccc1Cl | > 92 µM (inactive) |
| COC(=O)c1ccccc1 | > 92 µM (inactive) |
| O=[N+]([O-])c1cccc(C(F)(F)F)c1 | > 92 µM (inactive) |
| CC(C)Nc1ccccc1 | > 92 µM (inactive) |
| CC(C)C=O | > 92 µM (inactive) |
| CC(C)C(C)C | > 92 µM (inactive) |
| Cc1cccc2cccnc12 | > 92 µM (inactive) |
| c1ccc2c(c1)Oc1ccccc1S2 | > 92 µM (inactive) |
| C=CCCC | > 92 µM (inactive) |
| CCCCCCCCC/C=C/CC1CC(=O)OC1=O (stereo not given) | > 92 µM (inactive) |
| Nc1cccc([N+](=O)[O-])c1 | > 92 µM (inactive) |
| CCCCCCO | > 92 µM (inactive) |
| CCC(O)C(C)(C)C (stereo not given) | > 92 µM (inactive) |
| Nc1ccccc1[N+](=O)[O-] | > 92 µM (inactive) |
| CC/C=C1/OC(=O)c2ccccc21 | > 92 µM (inactive) |
